Measured values from PubChem BioAssay (NCI).
This is part of a sample that, as a whole, favours compounds with a hit. Of some 79,000 tested, about 15% had one in any assay. Unmarked numbers belong to inactive results. The source made the active and inactive calls. Cut-off read from the data, not from the text of the source: active = growth inhibition above about 70%; inactive = the rest.

Experiment: NCI Yeast Anticancer Drug Screen. Data for the bub3 strain (AID 167)
Settings: S. cerevisiae bub3 mutant strain, at 50.0 µM, hits give high values
In short: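 Mutant yeast screening strain plus compound; vehicle-treated cultures serve as the 0% inhibition reference.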

SMILES | growth inhibition
O=[N+]([O-])CCCCl | 1.85%
CCCC(C)c1ccc(SOO)cc1.[Fe] (stereo not given) | 8.5%
CC1(C)N=C(N)N=C(N)N1c1ccc(CCc2ccc(Cl)c(S(=O)(=O)F)c2)c(Cl)c1 | 98.3% (active)
CCN(CC)C(=S)SC1C(=O)NC(=O)NC1=O | 1.9%
C=C(C)[C@H]1CN[C@H](C(=O)O)[C@H]1CC(=O)O | -6.5%
CC(C)=CC(=O)N(C)C1C2CN3CCC(O2)C13 (stereo not given) | 29.9%
Nc1ccc([N+](=O)[O-])cc1[N+](=O)[O-] | 0.6%
CC1C(C(=O)c2ccc(-c3ccccc3)cc2)N1C(C)(C)C (stereo not given) | 1.15%
[Se]c1nc(N2CCOCC2)ncc1-c1ccccc1 | -3.3%
CCCCCCC[CH2][Sn][CH2]CCCCCCC.Nc1ncnc2c1ncn2C1OC(CO)C2[OH+][OH+]C21 (stereo not given) | 2.3%
CO/N=C1\CC(C)N2C(=O)C(C(C)C)NC(=O)C(NC(=O)c3c4nc5c(C(=O)NC6C(=O)NC(C(C)C)C(=O)N7C(C)CC(O)C7C(=O)N(C)CC(=O)N(C)C(C(C)C)C(=O)OC6C)ccc(C)c5oc-4c(C)c(=O)c3N)C(CO)OC(=O)C(C)N(C)C(=O)CN(C)C(=O)C12 (stereo not given) | -3.9%
O=P(Oc1ccccc1)(Oc1ccccc1)N(CCCl)CCCl | -19.2%
O=C(O)C1C2C=Cc3ccccc3C21 (stereo not given) | -6.2%
CC(NC1=NCCO1)c1ccco1 (stereo not given) | 6.7%
CCOP(=O)(CSCCC1(C)NC(=O)NC1=O)OCC (stereo not given) | 7.2%
